# Compound activity (PubChem)
# Only some compounds are listed: those with a hit (about 2.4% of all), similar ones and a draw of the others.
# D2 antag – HTS Assay for Allosteric Antagonists of the Human D2 Dopamine Receptor: Primary Screen for Antagonists; AID 485344, 2010; HEK293 TREx D2 cells, calcium flux, dopamine EC80; inhibition, % at 10 µM; D(2) dopamine receptor (Homo sapiens), P14416; hit rate 2% among 340,000; in the data active means inhibition above about 30%; inactive means below that, where a call was filed; further: 0% is about no effect
# Target sequence (P14416 whole entry, looked up): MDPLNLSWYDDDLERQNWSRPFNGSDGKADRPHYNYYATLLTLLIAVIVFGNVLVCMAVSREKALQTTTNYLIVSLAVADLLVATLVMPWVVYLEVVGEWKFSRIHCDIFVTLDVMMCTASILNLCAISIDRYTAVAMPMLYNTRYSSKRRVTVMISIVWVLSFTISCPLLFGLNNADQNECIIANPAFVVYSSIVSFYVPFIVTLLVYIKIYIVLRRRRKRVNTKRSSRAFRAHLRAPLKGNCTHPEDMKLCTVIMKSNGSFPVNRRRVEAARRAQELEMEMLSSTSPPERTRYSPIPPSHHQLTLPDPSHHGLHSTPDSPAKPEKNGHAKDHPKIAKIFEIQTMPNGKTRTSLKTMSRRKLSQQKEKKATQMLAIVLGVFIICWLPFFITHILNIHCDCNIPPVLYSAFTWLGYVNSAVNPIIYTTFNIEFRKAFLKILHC
#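 Calcium flux kinetic readout in an inducible HEK293 TREx D2 line plated overnight at 30 C. After 180 s compound exposure, an EC80 dopamine challenge follows with another 180 s kinetic read to detect antagonism.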
# D2 PAM-1 – HTS Assay for Positive Allosteric Modulators of the Human D2 Dopamine Receptor: Primary Screen for Potentiators | D(2) dopamine receptor (Homo sapiens), P14416 | HEK293 T-REx D2, calcium flux, EC20 dopamine potentiation | potentiation, % at 10 µM | hit rate 0.34% among 340,000 | AID 485347, 2010;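 active means potentiation over 3 SD above the plate norm, cut at about 30% in these data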; further: 0% is about no effect
#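 Tetracycline-induced HEK293 T-REx cells force-coupled to calcium signalling expressed D2; compounds were pin-added after a 10 s baseline, read kinetically 180 s, then an EC20 dopamine challenge followed with a further 180 s calcium read.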
# D2 PAM-2 – Beta-Arrestin HTS for Positive Allosteric Modulators of the Human D2 Dopamine Receptor: Potentiators; D(2) dopamine receptor (Homo sapiens), P14416; DiscoveRx D2 beta-arrestin cells, luminescence, 90 min; 100% = 57 uM dopamine signal; potentiation, % (concentration not given with the values); hit rate 0.23% among 360,000; AID 624464, 2012; in the data active means potentiation above about 50%
#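 PathHunter beta-arrestin assay in DiscoveRx D2 cells. Compounds were added with an EC20 of dopamine (50 nM final) for 90 min at 37 deg C. Luminescence was read 1 h after detection reagent, with 57 uM dopamine as the EC100 control.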
# D2 ag-1 – Beta-Arrestin HTS for Positive Allosteric Modulators of the Human D2 Dopamine Receptor: Agonists. D(2) dopamine receptor (Homo sapiens), P14416. DiscoveRx PathHunter D2 beta-arrestin, luminescence, 90 min; 100% = 57 uM dopamine signal. activation, % (concentration not given with the values). hit rate 0.084% among 360,000; in the data active means activation above about 40%
#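 Agonist mode: compounds alone added to overnight-plated D2 PathHunter cells for 90 min at 37 C, with 57 uM final dopamine (EC100) defining full response. Beta-arrestin recruitment detected by chemiluminescent reagent, read after 1 h at ambient temperature.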
# D2 ag-2 – HTS Assay for Allosteric Agonists of the Human D2 Dopamine Receptor: Primary Screen for Agonists. D(2) dopamine receptor (Homo sapiens), P14416. HEK293 T-REx D2 cells, calcium flux agonist mode. AID 485358, 2010. hit rate 0.53% among 340,000. activation, % at 2 µM;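 active means activation over 3 SD above normal in the single-dose calcium agonist read, cut at about 30% in these data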; further: 0% is about no effect
#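 HEK293 Trex D2 cells, tetracycline-induced, o/n 30 C 5% CO2; no-wash Ca dye, RT 30–90 min; 10-cycle baseline, 23 nl cpd added, kinetic Ca read 180 s; agonist hits = positive Ca response.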
# * hit, by the source's call; ? = inconclusive; · = not tested or not shown.
SMILES,D2 antag,D2 PAM-1,D2 PAM-2,D2 ag-1,D2 ag-2
Cc1ccccc1CNC(=O)CCCn1c(=O)c2cccn2c2ccccc21,·,2,·,·,-1
Cc1c(NC(=O)c2ccc(Br)o2)cccc1-c1nc2ccccc2o1,·,3,·,·,0
CC1CN(S(=O)(=O)c2ccc(F)cc2)CN1C(=O)N1CCOCC1 (configuration not stated),4,-9,-8,-4,-1
Cc1cccc(N2CCN(Cc3ccoc3)CC2)c1C,67*,-26,-31,-2,0
Cn1c(=O)c2c(nc(N3CCN(c4ccc([N+](=O)[O-])cc4)CC3)n2C)n(C)c1=O,34*,3,-5,-19,0
COc1ccc(Cl)cc1NC(=O)c1cc2ccc3ccc(C)[nH]c3c2n1,·,5,·,·,0
COc1ccc(/C=N/Nc2nnc(-c3ncc[nH]3)c3ccccc23)cc1,47*,-20,-9,0,0
COC(=O)c1ccccc1NC(=O)N1CCN(C/C=C/c2ccccc2)CC1,35*,-7,-11,2,0
CCCCOc1ccc(C(=O)N2CCN(c3ccc(N4CCOCC4)nn3)CC2)cc1,1,-3,0,2,-1
CC1CCC(NC(=O)CN2CCC(n3nnc4cc(F)ccc43)CC2)CC1 (configuration not stated),41*,-23,-39,-2,1
Cc1ccc(CC(=O)NCc2ccc(Cl)cc2)cc1,53*,1,-8,-2,-1
CCN(CC)CCOC(=O)c1cccc(Br)c1,4,-8,-22,-3,0
COc1cc(/C=C2\SC(=O)N(Cc3ccc(F)cc3)C2=O)cc([N+](=O)[O-])c1O,31*,3,-1,-2,-2
Cc1ccc(N2C(=O)CS(=O)(=O)C23C(=O)N(Cc2ccccc2F)c2ccccc23)cc1Cl (configuration not stated),·,-5,·,·,1
CN1CCc2c(sc(/N=C/c3c[nH]c4ccccc34)c2C(N)=O)C1,13,-9,-17,-4,1
COCCn1c(=O)[nH]c2cc(C(=O)NCCCN3CCN(c4ccc(F)cc4)CC3)ccc2c1=O,58*,-30,-8,5,35*
CCOc1ccccc1NC(=O)CCc1c(C)nc2c(c(C)nn2-c2ccccc2)c1C,·,-3,·,·,0
Cc1cc(Br)ccc1N=C1C(=O)Nc2ccccc21,59*,-1,-8,-16,0
CC(C)COC(=O)c1ccc2c(c1O)C(=O)c1ccccc1C2=O,2,-1,62*,13,0
Cc1cccc(OCc2nnc(SCC(=O)NCC3CCCO3)n2C)c1 (configuration not stated),7,37*,-4,-1,0
COC(=O)[C@@]1(Cc2ccc(OC)cc2)[C@@H]2C(=CC(=O)[C@H]2CC(=O)C(=O)N(C)C)CN1C(=O)c1ccccc1,-11,5,1,-2,1
COc1ccc(C2CC(C(F)(F)F)n3nc(C(=O)NCc4c(C)nn(C)c4C)c(Cl)c3N2)cc1 (configuration not stated),16,-6,22,5,-1
CN(C)S(=O)(=O)Nc1ccc(Oc2ccccc2)cc1,35*,3,-20,-1,0
CC(=O)C(=Nc1ccccc1Cl)NNc1ccc(Cl)cc1,1,34*,?,?,1
CCOC(=O)N1CCN(C(=O)Nc2ccc3oc(C)nc3c2)CC1,44*,·,?,7,1
SMILES,D2 antag,D2 PAM-1,D2 PAM-2,D2 ag-1,D2 ag-2
C/C(=N\Nc1nccnc1Cl)c1ccc(Br)cc1,2,3,0,4,1
COc1ccc(F)cc1C(=O)C1CCCN(Cc2c[nH]c3ccccc23)C1 (configuration not stated),67*,-20,-2,-3,0
CCOc1cccc(-c2c(C(=O)N/N=C/c3ccncc3)nnn2-c2nonc2N)c1,-3,0,0,4,-1
COc1ccc2c(C)cc(=O)oc2c1OCC(O)CN1CCOCC1 (configuration not stated),·,·,-12,-7,·
CSc1ccc(C2CC(=O)Oc3c2c(=O)n(C)c2ccccc32)cc1 (configuration not stated),·,-9,·,·,0
CCN1CCC(NC(=O)Nc2cccc(C(F)(F)F)c2)CC1,37*,-4,-22,-2,0
Cc1ccc(S(=O)(=O)CCC(=O)OCc2nc(N)nc(Nc3ccccc3C)n2)cc1,-2,21,?,-2,0
OC(CCCN1CCCCC1)(c1ccccc1)c1ccccc1,80*,-28,-25,-6,1
Cc1ccc(CSC2=NCCN2S(=O)(=O)c2ccc(C)cc2)cc1,·,·,-7,-2,·
COc1cccc2cc(C(=O)NCc3ccc(Cl)cc3)c(=N)oc12,106*,11,-2,-3,-2
Cc1ccc(C(=O)CN(C(=O)c2ccc(Cl)cc2)N2C(=O)c3ccccc3C2=O)cc1,-7,-2,-3,-1,-1
Cc1ccc(Nc2c3c(nc4nncn24)CCC3)c(C)c1,·,13,·,·,0
COc1ccc(S(=O)(=O)/C(C#N)=C/Nc2cccc(F)c2)cc1,-5,1,4,-1,0
N#Cc1cc(S(=O)(=O)c2ccccc2)c(N)[nH]c1=O,86*,4,-14,-5,1
Cc1cc(Cl)ccc1NC(=O)c1cc2ccccn2n1,·,4,·,·,0
O=C(CCN1C(=O)c2ccc([N+](=O)[O-])cc2C1=O)Nc1cccc(O)c1,-13,5,63*,?,-1
Cc1nc2c(c(SCC(=O)Nc3ccccc3C(F)(F)F)n1)CCC2,·,0,·,·,·
CCOCCSc1c(C)cnc2c1c(=O)n(C)c(=O)n2C,·,-3,·,·,0
O=C(Nc1cc(C(F)(F)F)ccc1N1CCOCC1)c1cncc(Br)c1,31*,-6,-3,0,0
O=C(NCc1ccc(Cl)cc1)C(=O)Nc1ccc(Br)cc1,·,-1,·,·,0
